The term inhibition denotes the drop in the measured response relative to a control, in per cent.

In all, about 5,600 compounds went through this assay and about 390 (7%) showed an effect of 50% or more. The sample as a whole holds a higher share of strong results than the screen did.

The target of experiment [1] is T1, Protein deacetylase HDAC6 (Homo sapiens) (UniProt Q9UBN7).
T1 sequence (whole entry): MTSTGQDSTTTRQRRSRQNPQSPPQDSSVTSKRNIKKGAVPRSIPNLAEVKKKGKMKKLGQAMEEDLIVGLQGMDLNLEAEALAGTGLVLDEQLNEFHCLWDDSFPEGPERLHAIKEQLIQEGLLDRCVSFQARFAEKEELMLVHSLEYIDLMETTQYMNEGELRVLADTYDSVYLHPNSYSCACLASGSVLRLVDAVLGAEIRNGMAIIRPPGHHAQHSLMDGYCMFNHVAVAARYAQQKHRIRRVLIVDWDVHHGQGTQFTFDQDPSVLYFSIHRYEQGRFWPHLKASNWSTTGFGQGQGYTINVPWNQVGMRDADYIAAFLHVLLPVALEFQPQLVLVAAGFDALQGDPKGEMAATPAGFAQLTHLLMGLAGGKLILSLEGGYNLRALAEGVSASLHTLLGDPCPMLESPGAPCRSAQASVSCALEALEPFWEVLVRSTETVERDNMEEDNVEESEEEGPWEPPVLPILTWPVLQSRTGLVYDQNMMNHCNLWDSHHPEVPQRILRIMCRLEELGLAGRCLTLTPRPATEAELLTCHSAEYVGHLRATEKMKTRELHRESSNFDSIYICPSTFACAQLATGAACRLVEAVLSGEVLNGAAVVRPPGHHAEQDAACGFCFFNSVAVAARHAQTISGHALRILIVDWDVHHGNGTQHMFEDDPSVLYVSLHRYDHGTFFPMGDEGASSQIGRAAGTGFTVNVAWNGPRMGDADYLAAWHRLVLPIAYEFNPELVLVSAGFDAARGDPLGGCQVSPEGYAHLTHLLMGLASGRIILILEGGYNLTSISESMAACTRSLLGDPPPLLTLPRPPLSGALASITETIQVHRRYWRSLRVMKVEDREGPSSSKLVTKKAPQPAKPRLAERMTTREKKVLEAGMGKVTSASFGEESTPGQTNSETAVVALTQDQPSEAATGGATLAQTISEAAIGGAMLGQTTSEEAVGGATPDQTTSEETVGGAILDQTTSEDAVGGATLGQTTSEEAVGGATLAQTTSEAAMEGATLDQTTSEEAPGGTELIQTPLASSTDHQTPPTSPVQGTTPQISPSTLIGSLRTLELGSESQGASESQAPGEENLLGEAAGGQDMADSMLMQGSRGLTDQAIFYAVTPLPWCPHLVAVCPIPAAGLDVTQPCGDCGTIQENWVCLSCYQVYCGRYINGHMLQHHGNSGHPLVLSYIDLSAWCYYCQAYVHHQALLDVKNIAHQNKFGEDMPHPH
The note with it: at 10 µM.

Experiment [2] deals with Protein deacetylase HDAC6 (Homo sapiens) (UniProt Q9UBN7). The following applies: at 10 µM. This is another data set of the same source.

As to `CC[n+]1c(-c2ccccc2)c2cc(N)ccc2c2ccc(N)cc21`, the inhibition in experiment [1] was 2.78%.
Still for that read-out and setting: for `CNC(=O)Oc1cccc2ccccc12` the value was 25.3%.
The same measure, in the same setting: for `NC(Cc1ccc(O)cc1)C(=O)O` (racemic) the value was 12.8%; for `O=C(c1ccc(OCCCc2c[nH]cn2)cc1)C1CC1`, 70.7%; for `CCc1c(C(=O)C(N)=O)c2c(OCC(=O)O)cccc2n1Cc1ccccc1`, 20%.
Still for that read-out and setting: for `OCCn1cc(-c2ccc3c(c2)CC/C3=N\O)c(-c2ccncc2)n1` the value was -0.22%.
Take `COC1/C=C/OC2(C)Oc3c(C)c(O)c4c(O)c(c(/C=N/N=C/N5CCCCC5)c(O)c4c3C2=O)NC(=O)/C(C)=C\C=C\C(C)C(O)C(C)C(O)C(C)C(OC(C)=O)C1C` (centres undefined): the inhibition in experiment [1] amounted to 5.78%.
The same measure, in the same setting: for `COc1ccc(C(=O)Nc2c(Cl)cncc2Cl)cc1OC1CCCC1` the value was 8.11%; for `O=C(O[C@@H]1C[C@@H]2C[C@H]3C[C@H](C1)N2CC3=O)c1c[nH]c2ccccc12`, 61.3%.
Still for that read-out and setting: for `CCOC(=O)c1ccc(N(C)c2csc(-c3ccccc3)n2)cc1` the value was 30.7%; for `CCc1c2c(nc3ccc(OC(=O)N4CCC(N5CCCCC5)CC4)cc13)-c1cc3c(c(=O)n1C2)COC(=O)[C@]3(O)CC`, -2.26%.
In the case of MERBROMIN, CHEMBL3833381, the inhibition in experiment [2] was 65.3%.
With `CC1(N2CCC(n3c([C@H]4CCCNC4)nc4ccccc43)CC2)CCCCCCC1`, the inhibition in experiment [1] is -2.41%.
For the compound `CC(=O)O[C@]1(C(C)=O)CC[C@H]2[C@@H]3C=CC4=CC(=O)CC[C@]4(C)[C@H]3CC[C@@]21C`, the inhibition in experiment [1] was 31.5%.
`c1ccc(-c2cnn3cc(-c4ccc(OCCN5CCOCC5)cc4)cnc23)cc1`: in experiment [1], the inhibition is 92.3%.
For the compound `O=C1c2ccccc2C(=O)c2ccccc21`, in experiment [1], the inhibition was determined as 44.4%.
On the same count and under the same terms, for `Cc1cc(/C=c2/sc3nc4ccccc4n3c2=O)c(C)n1-c1ccccc1` the value was -0.72%; for `C[C@H]1CN(Cc2ccc(CC(=O)N3CCC(Nc4cccc(F)c4)CC3)cc2)CCN1`, 44.9%.
Take `CN(C)c1cccc(Oc2cnc(Nc3cccc(O)c3)nc2)c1`: in experiment [1], the inhibition worked out at 30.8%.
Regarding `CC(C)(C)C#Cc1cc(N(C(=O)[C@H]2CC[C@H](C)CC2)[C@H]2CC[C@@H](O)CC2)c(C(=O)O)s1`, the inhibition in experiment [1] is 26.8%.
`c1ccc(C2(c3ccccc3)CC2=C2NCCN2)cc1`: in experiment [1], the inhibition is 17%.
On the same count and under the same terms, for `C[C@H](N)C(=O)NCC(=O)N[C@H]1CSSC[C@@H](C(=O)O)NC(=O)[C@H](CO)NC(=O)[C@H]([C@@H](C)O)NC(=O)[C@H](Cc2ccccc2)NC(=O)[C@H]([C@@H](C)O)NC(=O)[C@H](CCCCN)NC(=O)[C@H](Cc2c[nH]c3ccccc23)NC(=O)[C@H](Cc2ccccc2)NC(=O)[C@H](Cc2ccccc2)NC(=O)[C@H](CC(N)=O)NC(=O)[C@H](CCCCN)NC1=O` the value was 15.2%; for `CN1[C@@H]2C[C@@H](O)C[C@H]1[C@@H]1O[C@@H]12`, 91.4%; for `O=C(NCCN1CCN(c2ncccn2)CC1)C12CC3CC(CC(C3)C1)C2`, -4.05%.
On the same count and under the same terms, for `Cc1nc(N(C)C(=O)Cc2ccc(-c3ccccn3)cc2)sc1S(N)(=O)=O` the value was 23.9%; for `Cc1ccc(NC(=O)CCCCCC(=O)Nc2ccccc2N)cc1`, -2.93%; for `COc1cc2c(cc1OC(C)C)[C@H](c1ccc(Cl)cc1)N(c1ccc(N(C)C[C@H]3CC[C@H](N4CCN(C)C(=O)C4)CC3)cc1)C(=O)C2`, 17.5%.
As to `CCCc1ccc(C(=O)O)cc1`, in experiment [1], the inhibition was determined as 29.1%.
As for `Nc1nc(OCc2ccccc2)c2nc[nH]c2n1`, the inhibition in experiment [1] is 68.9%.
As to `C[C@]12CC[C@H]3[C@@H](CCC4=CC(=O)CC[C@@]43C)[C@@H]1CC[C@@H]2C(=O)CO`, the inhibition in experiment [1] stood at 32.2%.
On to `CCC[C@H](N[C@@H](C)C(=O)N1[C@H](C(=O)O)C[C@@H]2CCCC[C@@H]21)C(=O)O`, for which, in experiment [1], the inhibition turned out to be -9.35%.
Same read-out and setting: for `CC(C)(C)NCC(O)COc1cc(Cl)ccc1Cl` (centres undefined) the value was 2.55%.
On the same count and under the same terms, for `CC(C)OC(=O)CNC(=O)[C@H](CS)NC(=O)CC[C@H](N)C(=O)O` the value was 45.1%.
On the same count and under the same terms, for `CN1CCC2=C(C1)C(c1ccccc1)c1ccccc12` (centres undefined) the value was -8.99%; for `COc1cccc2c1C(=O)c1c(O)c3c(c(O)c1C2=O)C[C@@](O)(C(=O)CO)C[C@@H]3O[C@H]1C[C@H](N)[C@H](O[C@@H]2CCCCO2)[C@H](C)O1`, 92.2%; for `Cc1c(N)cccc1Cn1ccc(OCCc2cccs2)cc1=O`, -7.53%.
On to `CC(C)[C@@H]1C(=O)N(S(C)(=O)=O)[C@@H]2CCN(C(=O)/C=C/CN3CCCCC3)[C@H]21`, for which the inhibition in experiment [1] is -9.25%.
Consider `CC(=O)OC[C@H]1O[C@@](COC(C)=O)(O[C@H]2O[C@H](COC(C)=O)[C@@H](OC(C)=O)[C@H](OC(C)=O)[C@H]2OC(C)=O)[C@@H](OC(C)=O)[C@@H]1OC(C)=O`, for which the inhibition in experiment [1] was 102%.
Turning to `Cn1c(/C=C/C(=O)NO)ccc1/C=C/C(=O)c1cccc(F)c1`, the inhibition in experiment [1] was determined as 98.6%.
For the compound `O=C(O)c1ccc(-c2ccc3cc(C45CC6CC(CC(C6)C4)C5)c(O)cc3c2)cc1`, the inhibition in experiment [1] amounted to -6.28%.
Same read-out and setting: for `O=C(Nc1ncc(SCCN2CCCC2)s1)[C@]1(c2ccc(S(=O)(=O)C3CC3)cc2)C[C@H]1C1CCCCC1` the value was -4.35%; for `O=C1c2cc(Cl)ccc2OC2CCON12` (centres undefined), 8.29%; for `CSc1nc(N)cc(Oc2ccc(-c3nnc(Nc4cccc(C(F)(F)F)c4)[nH]3)cc2)n1`, 10.4%.
Turning to `CCCN(CCC)C(=O)C(CCC(=O)OCCCN1CCN(CCOC(=O)Cc2c(C)n(C(=O)c3ccc(Cl)cc3)c3ccc(OC)cc23)CC1)NC(=O)c1ccccc1` (centres undefined), the inhibition in experiment [1] was -4.35%.
Turning to `CN1CCN(Cc2ccc(Nc3ncc(Cl)c(Nc4ccccc4S(=O)(=O)N(C)C)n3)cc2)CC1`, the inhibition in experiment [1] is 5.09%.
For `O=C(O)CNC(=O)c1ccccc1I`, the inhibition in experiment [1] stood at 36.6%.
Take `O=C(O)[C@@H](O)[C@@H](O)[C@H](O)[C@@H](O)C(=O)O`: the inhibition in experiment [1] came to 1.05%.
Still for that read-out and setting: for `COc1cn(-c2ccc(-n3cccn3)cc2F)nc(-c2ccnn2-c2ccccc2)c1=O` the value was 0%.
Still for that read-out and setting: for `CN1[C@@H]2CC[C@H]1C[C@@H](OC(=O)N1Cc3ccccc3NC1=O)C2` the value was -7.98%.
